# According to PubChem BioAssay (Tox21):
# “And” between values parts separate entries of the source, which are not always exact repeats. Equal entries are not always repeated. Records with an inconclusive call do not appear. Where a call stands in place of a potency, no number is given. Where a structure was tested more than once in an assay, its records may differ in their call. The source made the active and inactive calls. Unless noted, calls follow the shape of the dose curve; as a rule, active = well fitted curve in the direction sought with a large enough effect in the repeat runs; inconclusive = weak or mixed curves; inactive = no such curve, though single readings can be large; an effect the other way counts as inactive or inconclusive.
# Columns and labels:
# [1] = qHTS assay to identify small molecule antagonists of the glucocorticoid receptor (GR) signaling pathway - cell viability counter screen (AID 720693); also: nearly all actives have a fitted effect of over 55% in size
# [2] = qHTS assay for identifying genotoxic compounds that show differential cytotoxicity against isogenic chicken DT40 cell lines with known DNA damage response pathways - wild type cell line (AID 743012); also: nearly all actives have a fitted effect of over 60% in size; also: potency is read from the fitted curve at half-maximal effect
# Method in brief: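 CellTiter-Glo luminescence readout of viability in wild type DT40 cells after 40 h compound exposure at 37 C/5% CO2; 300 cells/well; reagent incubated 30 min at room temperature before reading.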
# [3] = qHTS assay for identifying genotoxic compounds that show differential cytotoxicity against isogenic chicken DT40 cell lines with known DNA damage response pathways - Rev3 mutant cell line (AID 743014); also: nearly all actives have a fitted effect of over 55% in size; also: potency is read from the fitted curve at half-maximal effect
# [4] = qHTS assay for identifying genotoxic compounds that show differential cytotoxicity against isogenic chicken DT40 cell lines with known DNA damage response pathways - Rad54/Ku70 mutant cell line (AID 743015); also: nearly all actives have a fitted effect of over 60% in size; also: potency is read from the fitted curve at half-maximal effect
# [5] = qHTS assay to identify small molecule antagonists of the androgen receptor (AR) signaling pathway - cell viability counter screen (AID 743033; also: nearly all actives have a fitted effect of over 45% in size)
# [6] = qHTS assay to identify small molecule antagonists of the androgen receptor (AR) signaling pathway using the MDA cell line - cell viability counter screen (AID 743041; also: nearly all actives have a fitted effect of over 45% in size)
# Method in brief: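 In this qHTS counter assay, fluorescence intensity after CellTiter-Fluor addition indicated viability of MDA-kb2 AR-luc cells given compounds and R1881 for 16 h at 37C.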
# [7] = qHTS assay to identify small molecule antagonists of the thyroid receptor (TR) signaling pathway - cell viability counter screen (AID 743064); also: nearly all actives have a fitted effect of over 50% in size
# Method in brief: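 In-well cytotoxicity read by CellTiter-Fluor (30 min, 37 C) following 23.5 h exposure of GH3 cells bearing a TRE-luciferase sensor. Compounds were added alongside 1 nM (final) T3 to drive TR transactivation.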
# [8] = qHTS assay to identify small molecule antagonists of the thyroid receptor (TR) signaling pathway (AID 743065); also: nearly all actives have a fitted effect of over 55% in size; also: potency is read from the fitted curve at half-maximal effect
# Method in brief: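 GH3.TRE-Luc rat pituitary cells carrying two TR response elements driving luciferase were plated for 4 h, given compound plus 1 nM T3 (final), and incubated 23.5 h at 37 C. ONE-Glo luminescence measured reporter inhibition; CellTiter-Fluor fluorescence tracked cytotoxicity.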
# [9] = tested on: thyroid hormone receptor (rat, GH3 cells); test: qHTS assay to identify small molecule agonists of the thyroid receptor (TR) signaling pathway (AID 743066; calls by dose curve)
# [10] = biological target: Estrogen receptor (Homo sapiens) (UniProt P03372); test: qHTS assay to identify small molecule antagonists of the estrogen receptor alpha (ER-alpha) signaling pathway (AID 743069; active = well fitted curve in the direction sought with a large enough effect in the signal ratio in the repeat runs, not every such curve was filed as active; the % refers to the signal ratio)
# Method in brief: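 A 17beta-estradiol challenge was applied right after compound transfer to ER-alpha-UAS-bla HEK293 cells previously kept in charcoal-stripped serum. Plates stood 18 hr at 37C and 5% CO2; fluorescence was read following 2 hr FRET substrate loading at room temperature.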
# [11] = biological target: Estrogen receptor (Homo sapiens) (UniProt P03372); test: qHTS assay to identify small molecule agonists of the estrogen receptor alpha (ER-alpha) signaling pathway (AID 743075; calls by dose curve;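 also: HEK293 GripTite cells with ER-alpha and UAS-driven beta-lactamase reporter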; also: potency is read from the fitted curve at half-maximal effect)
# [12] = biological target: Estrogen receptor (Homo sapiens) (UniProt P03372); test: qHTS assay to identify small molecule agonists of the estrogen receptor alpha (ER-alpha) signaling pathway using the BG1 cell line (AID 743079); also: nearly all actives have a fitted effect of over 20% in size; also: potency is read from the fitted curve at half-maximal effect
# [13] = qHTS assay to identify small molecule antagonists of the estrogen receptor alpha (ER-alpha) signaling pathway using the BG1 cell line (AID 743080; calls by dose curve;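 also: BG1 cells stimulated with 17beta-estradiol alongside compound; series mostly up to about 70 µM; nearly all actives have a fitted effect of over 25% in size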)
# Method in brief: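 Endogenous full-length ER-alpha in BG1-Luc-4E2 cells drives a stably integrated 4×ERE luciferase gene; compounds were tested against 17beta-estradiol over 21.5 h, with luminescence and multiplexed viability fluorescence recorded.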
# [14] = qHTS assay to identify small molecule antagonists of the estrogen receptor alpha (ER-alpha) signaling pathway using the BG1 cell line - cell viability counter screen (AID 743081);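 also: compound given together with 17beta-estradiol as the ER stimulus; series mostly up to about 70 µM; nearly all actives have a fitted effect of over 45% in size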
# Aromatase (Homo sapiens) = Aromatase (Homo sapiens) (UniProt P11511); test: qHTS assay to identify aromatase inhibitors (AID 743083); also: series mostly up to about 70 µM; nearly all actives have a fitted effect of over 55% in size
# [15] = qHTS assay to identify small molecule antagonists of the estrogen receptor alpha (ER-alpha) signaling pathway - cell viability counter screen (AID 743074; calls by dose curve;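 also: HEK293 cells carrying ER-alpha-UAS-bla reporter stimulated with 17beta-estradiol; nearly all actives have a fitted effect of over 45% in size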)
# Chain of Estrogen receptor (Homo sapiens) (P03372 whole entry, looked up): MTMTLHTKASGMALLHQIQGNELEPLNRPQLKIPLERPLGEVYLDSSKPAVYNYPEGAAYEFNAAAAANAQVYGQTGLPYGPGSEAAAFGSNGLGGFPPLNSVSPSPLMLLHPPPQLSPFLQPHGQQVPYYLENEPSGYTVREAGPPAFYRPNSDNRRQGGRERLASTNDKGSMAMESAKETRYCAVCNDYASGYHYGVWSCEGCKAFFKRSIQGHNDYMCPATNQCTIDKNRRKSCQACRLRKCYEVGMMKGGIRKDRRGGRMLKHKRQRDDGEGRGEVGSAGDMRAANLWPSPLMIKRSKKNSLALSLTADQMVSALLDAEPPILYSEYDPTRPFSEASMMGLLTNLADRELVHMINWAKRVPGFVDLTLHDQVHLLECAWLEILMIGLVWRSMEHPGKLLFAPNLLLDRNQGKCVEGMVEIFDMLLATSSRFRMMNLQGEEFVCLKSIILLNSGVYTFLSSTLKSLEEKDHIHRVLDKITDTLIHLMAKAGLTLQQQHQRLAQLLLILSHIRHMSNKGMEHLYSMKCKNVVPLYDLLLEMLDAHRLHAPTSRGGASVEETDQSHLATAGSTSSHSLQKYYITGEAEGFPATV
# Chain of Aromatase (Homo sapiens) (P11511 whole entry, looked up): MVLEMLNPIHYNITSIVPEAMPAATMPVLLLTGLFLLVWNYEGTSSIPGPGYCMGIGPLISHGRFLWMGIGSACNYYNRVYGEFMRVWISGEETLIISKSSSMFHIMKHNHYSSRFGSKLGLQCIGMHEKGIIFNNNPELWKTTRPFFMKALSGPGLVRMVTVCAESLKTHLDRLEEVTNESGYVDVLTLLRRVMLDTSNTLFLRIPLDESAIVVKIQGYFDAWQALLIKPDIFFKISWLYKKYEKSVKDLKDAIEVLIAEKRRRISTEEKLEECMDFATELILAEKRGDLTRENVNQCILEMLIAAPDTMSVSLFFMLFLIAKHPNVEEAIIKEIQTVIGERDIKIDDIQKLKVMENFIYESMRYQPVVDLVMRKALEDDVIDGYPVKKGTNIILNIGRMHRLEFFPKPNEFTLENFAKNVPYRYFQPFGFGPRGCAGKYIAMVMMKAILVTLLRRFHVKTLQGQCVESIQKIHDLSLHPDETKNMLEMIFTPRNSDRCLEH
SMILES,Potency [1],Potency [2],Potency [3],Potency [4],outcome [5],Potency [6],Potency [7],Potency [8],outcome [9],Potency [10],Potency [11],Potency [12],Potency [13],Potency [14],Potency (Aromatase (Homo sapiens)),outcome [15]
COc1ccccc1NC(=O)CC(C)=O,inactive,inactive,inactive,inactive,inactive,inactive,inactive,inactive,inactive,inactive,inactive,inactive,inactive,inactive,inactive,–
OCCCc1ccccc1,inactive,inactive,inactive,inactive,inactive,inactive,inactive,inactive,inactive,inactive,inactive,inactive,–,inactive,inactive,inactive
O=c1cc[nH]c(=O)[nH]1,inactive,inactive,inactive,inactive,inactive,inactive,inactive,inactive,inactive,–,–,–,–,inactive,–,inactive
CCCCCCCCCCCCCCCCCC(=O)OCC(O)CO (stereo not given),inactive,inactive,inactive,inactive,inactive,inactive,inactive,inactive,inactive,inactive,inactive,inactive,–,inactive,inactive,inactive
CC1(C)O[C@@H]2[C@@H](CO[C@@]3(COS(N)(=O)=O)OC(C)(C)O[C@@H]23)O1,inactive,inactive,inactive,inactive,inactive,inactive,inactive,inactive,inactive,inactive,inactive,inactive,–,inactive,inactive,inactive
Cc1c(N(C)C)c(=O)n(-c2ccccc2)n1C,inactive,inactive,inactive,inactive,inactive,inactive,inactive,inactive,inactive,inactive,inactive,inactive,–,inactive,inactive,inactive
CCCCOCCOCCOC(C)=O,inactive,inactive,inactive,inactive,inactive,inactive,inactive,inactive,inactive,inactive,inactive,inactive,–,inactive,inactive,inactive
CC(C)(C)NCC(O)c1ccc(O)c(CO)c1 (stereo not given),inactive,inactive,inactive,inactive,inactive,inactive,inactive,inactive,inactive,inactive,inactive,inactive,–,inactive,inactive,inactive
C#C[C@]1(O)CC[C@H]2[C@@H]3CCC4=CC(=O)CC[C@@H]4[C@H]3CC[C@@]21CC,inactive,inactive and 24.3 µM (active),inactive and 27.3 µM (active),inactive and 19.3 µM (active) and 54.5 µM (active),inactive,inactive,inactive,27.3 µM (active),inactive,–,–,422 nM (active) and 38.6 nM (active) and 386 nM (active),inactive,inactive,inactive,inactive
COC(=O)c1ccc(C=O)cc1,inactive,inactive,inactive,inactive,inactive,inactive,inactive,inactive,inactive,inactive,inactive,inactive,–,inactive,inactive,inactive
O=C(O)CN(CC(=O)O)CC(=O)O,inactive,inactive,inactive,inactive,inactive,inactive,inactive,inactive,inactive,inactive,inactive,inactive,–,inactive,inactive,inactive
Cc1ccc(O)c(-n2nc3ccccc3n2)c1,inactive,inactive,inactive,26.6 µM (active) and inactive,inactive,inactive,inactive,inactive,inactive,inactive,inactive and 11 µM [activator] (active),5.96 µM (active) and 17.1 µM (active) and 3.86 µM (active),–,inactive,inactive,inactive
CC1=NN(c2ccccc2)C(=O)C1,inactive,inactive,inactive,inactive,inactive,inactive,inactive,inactive,inactive,inactive,inactive,inactive,–,inactive,inactive,inactive
CCCCCCCCOc1ccc(C(=O)c2ccccc2)c(O)c1,inactive,inactive,inactive and 61.1 µM (active),inactive and 68.6 µM (active),inactive,inactive,inactive,inactive,inactive,inactive,inactive,inactive,–,inactive,inactive,inactive
Cc1cccc2ccccc12,inactive,inactive,inactive,inactive,inactive,inactive,inactive,inactive,inactive,inactive,inactive,inactive,–,inactive,inactive,inactive
